Only some compounds are listed: those with a hit (about 8.3% of all), similar ones and a draw of the others.
FMDV antiviral: High Throughput Screening for Foot and Mouth Disease Virus Antivirals | AID 1159524, 2015 | Potency, µM (highest dose often 57.9 µM), without a hit: top-dose activity change, negative = inhibition, actives largely listed as inhibitors | FMDV antiviral cell-based qHTS | actives 1.2% (n = 410,000); calls by dose curve; tested in HEK293T cells; further: read-out not given here; potency means the concentration at half of the fitted maximal effect; nearly all actives have a fitted effect of over 45% in size
HCMV antiviral: qHTS Assay for inhibitors of the human cytomegalovirus (HCMV). HFF cells, HCMV-luciferase reporter, 72 h; stronger effect = lower value. activity change, negative = inhibition, % at 57.5 µM. actives 4.5% (n = 410,000); in the data active means activity change below about -60%; inconclusive means no clear call, values can overlap the other calls; inactive means above about -39%
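Two compound doses tested in HFFs infected with HCMV-luciferase, MOI 1 PFU/cell, 72 h at 37C. Lysate luminescence read with OneGlo; data normalized against buffer-only and 10uM Salinomycin inhibitor controls.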
LASV entry inh: qHTS for Inhibitors of binding or entry into cells for Lassa Virus; Lassa virus pseudotype entry inhibition, cell reporter; Potency, µM (highest dose often 37.9 µM), inactives show top-dose activity change, negative = inhibition, usual class: inhibitors; actives 1.2% (n = 300,000); calls by dose curve; tested in HEK293 cells; further: potency means the concentration at half of the fitted maximal effect; nearly all actives have a fitted effect of over 50% in size
HCV inhibitor: qHTS Assay for Inhibitors of Hepatitis C Virus (HCV). Potency, µM (titrated, usually from 41.8 µM), for inactives: top-dose activity change, negative = inhibition, most hits filed as inhibitors. actives 3.4% (n = 340,000). Huh7.5.1 HCVcc-Cre infection, luciferase reporter, 44 h; further: potency means the concentration at half of the fitted maximal effect
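After 44 h co-culture of compound, cells and HCVcc-Cre (~0.5 moi), substrate is added for 15 min at room temperature and luciferase measured over 15 sec. Cells were seeded at 1,000/well and pre-cultured 4 h.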
MARV entry inh: qHTS for inhibitors of binding or entry into cells for Marburg Virus. actives 1.8% (n = 300,000). Marburg virus pseudotyped entry inhibition, cell reporter. AID 540276, 2011. Potency, µM (series often up to 37.8 µM), for inactives: top-dose activity change, negative = inhibition, usual class: inhibitors; calls by dose curve; tested in HEK293 cells; further: potency means the concentration at half of the fitted maximal effect
FBPA Giardia inh: qHTS Assay for Inhibitors of Fructose-1,6-bisphosphate Aldolase from Giardia Lamblia | A8B2U2 | purified Giardia FBPA | Potency, µM (doses to about 59.6 µM), inactives show top-dose activity, negative = inhibition, usual class: inhibitors | actives 0.71% (n = 290,000); further: potency means the concentration at half of the fitted maximal effect; nearly all actives have a fitted effect of over 55% in size
Target sequence (A8B2U2 whole entry, looked up): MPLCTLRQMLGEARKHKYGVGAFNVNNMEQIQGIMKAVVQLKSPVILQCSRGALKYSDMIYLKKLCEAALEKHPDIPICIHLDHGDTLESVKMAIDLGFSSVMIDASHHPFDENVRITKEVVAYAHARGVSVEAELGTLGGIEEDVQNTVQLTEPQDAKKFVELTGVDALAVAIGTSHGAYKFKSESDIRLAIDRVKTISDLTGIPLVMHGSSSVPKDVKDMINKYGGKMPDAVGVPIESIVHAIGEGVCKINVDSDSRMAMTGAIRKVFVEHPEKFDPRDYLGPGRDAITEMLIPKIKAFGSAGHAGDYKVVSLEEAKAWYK
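Giardia FBPA (40 nM reagent) was preincubated 10 min at RT with compound (up to 57.5 uM final), then substrate plus GAPDH/TPI/NAD/arsenate coupling system with diaphorase/resazurin was added; resorufin fluorescence (525/598 nm) was read after 20 min.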
Active calls of the source: *; ? = inconclusive; nt = no result shown; [ ] = remark or other dose. Unless noted, the call rests on the fitted dose curve; in most records, active means well fitted curve in the direction sought with a large enough effect; inconclusive means small, poorly fitted or top-dose-only effect, or another doubt; inactive means no such curve, though single readings can be large; an effect the other way counts as inactive or inconclusive. On the % scale 0 is the no-effect control and ±100 the full control effect.

SMILES	FMDV antiviral	HCMV antiviral	LASV entry inh	HCV inhibitor	MARV entry inh	FBPA Giardia inh
CC(=O)OCC12CC(OC(=O)CC(C)C)C(C)=CC1OC1C(O)C(OC(C)=O)C2(C)C12CO2 (centres undefined)	nt	-97.3*	?	nt	?	nt
CCCN1C/C(=C/c2cccc([N+](=O)[O-])c2)C(=O)/C(=C/c2cccc([N+](=O)[O-])c2)C1	2.51µM*	-105.0*	2µM*	?	?	1.8%
O=C(c1ccco1)N1CCN(C(=S)Nc2cccc([N+](=O)[O-])c2)CC1	?	-68.8*	?	-18.4%	?	1.2%
CC(C)c1ccc(/C=N/NC(=O)c2nnn(-c3nonc3N)c2CSC2=NCCS2)cc1	?	-20.9	?	11.2µM*	-44.7%	-6.0%
COc1ccc(-c2csc(Nc3ncccn3)n2)cc1C	37.5%	67.7	nt	4.0%	nt	-7.8%
N[C@@H]1CC[C@@]2(O)[C@H]3Cc4ccc(O)c5c4[C@@]2(CCN3CC2CC2)C1O5 (some centres undefined)	-21.8%	-21.8	nt	-17.9%	nt	nt
O=C(O)c1ccc(N/N=C/c2ccc(C(F)(F)F)cc2)cc1	?	-30.5	1.26µM*	31.3%	1.58µM*	7.5%
COc1ccc2c(c1)c1c(c(=O)n(-c3ccc(F)c(Cl)c3)c(=O)n1Cc1cccc(C)c1)n2C	-20.7%	12.5	27.8%[46.1 µM]	nt	nt	nt
O=C1/C(=C/c2ccccn2)COc2ccccc21	?	?	?	19.6%	?	-5.0%
COc1ccc(N/N=C(\C=N\O)C(=O)c2ccc(OC)cc2)cc1	-1.3%	-10.5	2.82µM*	-15.9%	?	-7.3%
CCNc1nc(N)nc(Oc2ccc(OCC(=O)OC)nn2)n1	-6.5%	-29.0	22.6%[46.1 µM]	nt	1.4%[46.1 µM]	nt
O=C(COc1ccc(S(=O)(=O)NC2CCCC2)cc1)N1CCCCC1	8.2%	-19.8	-28.7%	nt	?	nt
CS(=O)(=O)c1ncc(Cl)c(C(=O)N(Cc2ccc(Cl)cc2)Cc2ccco2)n1	?	-107.1*	?	nt	?	nt
COC(=O)N[C@@H](/C=C/c1ccccc1)/C(C(=O)OC)=C(\C)NCc1ccccc1	nt	nt	nt	nt	-22.2%[14.2 µM]	-8.9%
CN(C(=O)c1ccoc1)c1ccccc1I	nt	nt	nt	nt	nt	5.1%
CCOC(=O)N1CCN(Cc2ccc3c(c2)CN(C(=O)c2cc(-c4ccccc4)on2)CCO3)CC1	28.2µM*	nt	nt	nt	nt	nt
CCOc1ccc2nc(N[C@@](NC(=O)CC)(C(=O)OC)C(F)(F)F)sc2c1	nt	nt	nt	nt	2.0%	nt
COc1cc(-c2nc(-c3cccc(C(F)(F)F)c3)no2)cc(OC)c1OC	?	-12.9	-18.1%	?	?	3.6%
CCOc1ccc(/C=C/c2nc(C#N)c(NCc3ccc(OC)cc3)o2)cc1	-20.7%	8.1	?	nt	6.1%[46.1 µM]	nt
O=C(Nc1ccc(NC(=O)c2ccc([N+](=O)[O-])o2)cc1Cl)c1ccco1	-4.0%	-73.3*	-0.2%	?	-12.1%[46.1 µM]	7.6%
Cc1csc(CNc2ncnc3ccc(-c4ccc5c(c4)OCO5)cc23)c1	?	-69.5*	nt	nt	nt	nt
Cc1cccc(NCc2ccc(O)c3ncccc23)c1C	-18.0%	-95.8*	?	?	?	0.7%
CSc1ccc(CN2CCN(C(=O)c3ccc([N+](=O)[O-])cc3)CC2)cc1	?	-74.9*	?	?	?	?
COc1ccc(-c2cnnn2-c2ccc(NC(=O)c3ccc(S(=O)(=O)N4CCCCC4)cc3)cc2)cc1	4.2%	-29.1	7.08µM*	-3.4%	-5.4%	0.1%
COc1ccc(-c2csc(NC(=O)CSc3ccc(Br)cc3)n2)c(OC)c1	?	14.7	12.6µM*	-9.4%	?	0.0%
SMILES	FMDV antiviral	HCMV antiviral	LASV entry inh	HCV inhibitor	MARV entry inh	FBPA Giardia inh
Cc1ccc(O)c(CNc2cccc3cccnc23)c1	6.4%	-40.0	-0.5%	?	-9.8%	-22.1%
O=C(O)c1cccc(-n2sc3ccccc3c2=O)c1	8.9%	-61.2*	nt	-1.3%	nt	nt
COc1ccc(N2CCN(C(=O)CSc3ccc([N+](=O)[O-])cc3)CC2)cc1	?	-65.0*	5.8%	?	20.0%[46.1 µM]	4.0%
CN1CCN(CCOc2ccc(-c3ccccc3)cc2)CC1	18.9%	14.4	nt	?	nt	-29.4%
COC(=O)c1ccc(NC(=O)c2cn(-c3ccccc3)nc2-c2ccncc2)cc1	?	-97.8*	-14.9%	?	12.6µM*	0.5%
CCCSc1ncc(Cl)c(C(=O)N(Cc2ccccc2)c2ccc(OC)cc2)n1	?	-75.4*	-14.0%[46.1 µM]	nt	?	nt
Cn1c(SCC(=O)N2c3ccccc3CCc3ccccc32)nnc1-c1cc2ccccc2cc1O	0.0%	-65.0*	-15.4%	?	?	7.7%
CN(c1ccccc1)S(=O)(=O)c1ccc(NC(=S)NC(=O)c2ccccc2)cc1	-27.2%	-28.4	?	?	-3.8%	-11.6%
COc1ccc(-c2nc3c(c(=O)[nH]c(=O)n3Cc3ccccc3)n2Cc2ccccc2)cc1	?	?	?	12.6µM*	?	2.6%
COc1ccc(C(=O)N2CCC3(CCCN(Cc4cc(C(F)(F)F)cc(C(F)(F)F)c4)C3)CC2)cc1	-6.5%	nt	nt	nt	nt	-3.9%
CCc1ccc(C(=O)Nc2cccc(-c3nc4cc(C(C)C)ccc4o3)c2)cc1	1.4%	14.3	1.2%[46.1 µM]	nt	21.5%[46.1 µM]	nt
CCn1c(SCC(=O)Nc2ccc(F)cc2)nc2ccccc2c1=O	9.8%	-69.1*	nt	-19.0%	nt	13.0%
COc1ccc(NC(=O)Nc2nc(C(N)Cc3ccc(C(F)(F)F)cc3)cs2)cc1 (centres undefined)	?	-103.2*	nt	nt	nt	nt
CCCCNc1ccc2c(c1)OC[C@@H](Cc1ccccc1)NS2(=O)=O	nt	0.7	nt	nt	nt	nt
CCOc1ccc(CCN2C(=S)N([C@@H](CC(C)C)CN3CCCC3CN3C(=S)NC[C@@H]3CC(C)C)C[C@@H]2Cc2ccccc2)cc1 (some centres undefined)	-28.9%	2.6	nt	5.62µM*	nt	nt
CCCCCCCCCCCCCCC(C(=O)O)C(O)(CC(=O)OC)C(=O)O (centres undefined)	-2.8%	nt	nt	nt	nt	?
CC(C)c1ccc(NC(=O)C2C3C=CC4(O3)C2C(=O)N(CCCN2CCCCC2)C4C(=O)NC2CCCCC2)cc1 (centres undefined)	-9.7%	-77.2*	nt	-13.6%	2.8%[46.1 µM]	-2.5%
CNC(=O)COC(=O)c1c2c(nc3ccccc13)CCC2	-23.0%	-13.3	nt	5.2%	nt	-6.3%
Oc1c(N=NC(=S)Nc2ccccc2F)c2ccccc2n1Cc1ccccc1F	-11.3%	-26.3	nt	12.6µM*	nt	1.6%
Cc1c(NS(=O)(=O)c2ccccc2)ccc([N+](=O)[O-])c1Cl	7.0%	-64.7*	?	-13.7%	?	nt
OCCN1CCN(CCCN2c3ccccc3C=Cc3ccccc32)CC1	nt	-24.0	?	nt	7.94µM*	-15.0%
Cc1cccc2[nH]c3c(N4CCC5(CC4)OCCO5)ncnc3c12	39.8µM*	-16.4	-23.4%	8.91µM*	?	-22.9%

Screens from PubChem.
